Assay [1] is described as follows: Primary qHTS for inhibitors of nuclear receptor binding SET domain protein 2 (NSD2) in an isogenic RCH-ACV NSD2 p.E1099K mutant (9B) (AID 1645876). On the technique in general: qHTS replaces the single test concentration by a dilution series.
The nature of assay [2]: Primary qHTS for inhibitors of nuclear receptor binding SET domain protein 2 (NSD2) in an RCH-ACV wild type WT cells (2C) (AID 1645877).

The source of these data is PubChem BioAssay (NCATS).

“And” between values parts separate entries of the source, which are not always exact repeats. Equal entries are not always repeated. Results filed as inconclusive are left out. The source made the active and inactive calls. Calls follow the shape of the dose curve; as a rule, active = well fitted curve in the direction sought with a large enough effect; inconclusive = small, poorly fitted or top-dose-only effect, or another doubt; inactive = no such curve, though single readings can be large; an effect the other way counts as inactive or inconclusive.
Also: nearly all actives have a fitted effect of over 70% in size.
Potency is read from the fitted curve at half-maximal effect.

In the case of `c1ccc2c(CCNc3ccc(Nc4ccncc4)cc3)c[nH]c2c1`, the Potency in assay [1] was 728 nM (active) and 332 nM (active); in assay [2], 578 nM (active) and 296 nM (active).

On to `O=C(Nc1cc(C(F)(F)F)cc(C(F)(F)F)c1)c1cc(Cl)ccc1O`, for which the Potency in assay [1] is 3.25 µM (active) and 2.63 µM (active); in assay [2], 2.3 µM (active) and 2.95 µM (active).

In the case of `COCCn1c2c([n+](Cc3cnccn3)c1C)C(=O)c1ccccc1C2=O`, the Potency is 0.0042 µM (active) in assay [1] and 0.0059 µM (active) in assay [2].

Take `O=C(Nc1nc2cccc(-c3ccc(CN4CCS(=O)(=O)CC4)cc3)n2n1)C1CC1`: the Potency in assay [1] is 14.5 µM (active) and 14.8 µM (active); in assay [2], 18.3 µM (active) and 9.34 µM (active).

`CC(C)c1cc(C(=O)N2Cc3ccc(CN4CCN(C)CC4)cc3C2)c(O)cc1O`: the Potency in assay [1] is 115 nM (active) and 148 nM (active); in assay [2] it was 129 nM (active) and 166 nM (active).

As for `Cn1c(=O)n(-c2ccc(C(C)(C)C#N)cc2)c2c3cc(-c4cnc5ccccc5c4)ccc3ncc21`, the Potency is 103 nM (active) and 38.2 nM (active) in assay [1]; 91.6 nM (active) and 42.8 nM (active) in assay [2].

On to `CC(C)Nc1cc(C(F)(F)F)cc2nc(NC(=O)c3cccnc3)nn12`, for which the Potency entry in assay [1] and in assay [2] was “inactive” throughout.

For the compound `Cc1cn(-c2cc(NC(=O)c3ccc(C)c(Nc4nccc(-c5cccnc5)n4)c3)cc(C(F)(F)F)c2)cn1`, the Potency is 8.2 µM (active) and 11.8 µM (active) in assay [1]; 5.8 µM (active) and 2.35 µM (active) in assay [2].

In the case of `CC(C)c1cnn2c(NCc3ccccc3)cc(N[C@@H](CO)[C@H](O)CO)nc12`, the Potency was 515 nM (active) and 186 nM (active) in assay [1]; 515 nM (active) and 166 nM (active) in assay [2].

`Cc1cc(Nc2cc(NC(=O)c3c(Cl)cccc3Cl)ccn2)nc(N)n1`: the Potency in assay [1] is 0.417 µM (active); in assay [2], 0.291 µM (active).

`CCCCCCCCCC(=O)N[C@@H](Cc1c[nH]c2ccccc12)C(=O)N[C@H](CC(N)=O)C(=O)N[C@@H](CC(=O)O)C(=O)N[C@@H]1C(=O)NCC(=O)N[C@@H](CCCN)C(=O)N[C@@H](CC(=O)O)C(=O)N[C@H](C)C(=O)N[C@@H](CC(=O)O)C(=O)NCC(=O)N[C@H](CO)C(=O)N[C@@H]([C@@H](C)CC(=O)O)C(=O)N[C@@H](CC(=O)c2ccccc2N)C(=O)O[C@@H]1C`: the Potency result in assay [1] and in assay [2] was “inactive” in each case.

Take `COc1ccc2c(OCc3nnc4ccc(-c5ccccc5)nn34)ccnc2c1`: the Potency result in assay [1] and in assay [2] was “inactive” throughout.

In the case of `CC(C)c1cc(-c2n[nH]c(=O)n2-c2ccc3c(ccn3C)c2)c(O)cc1O`, the Potency in assay [1] is 25.8 nM (active) and 29.5 nM (active); in assay [2] it was 25.8 nM (active) and 29.5 nM (active).

For `N#CCNC(=O)c1ccc(-c2ccnc(Nc3ccc(N4CCOCC4)cc3)n2)cc1`, the Potency in assay [1] is 817 nM (active) and 2.63 µM (active); in assay [2], 1.15 µM (active) and 2.95 µM (active).

In the case of `Cc1cn2c(-c3cn[nH]c3)cnc2c(Nc2ccc(C(=O)N3CCNCC3)cc2F)n1`, the Potency is 9.16 µM (active) in assay [1] and 12.9 µM (active) in assay [2].

On to `Nc1ccccc1NC(=O)c1ccc(CNC(=O)OCc2cccnc2)cc1`, for which the Potency in assay [1] is 578 nM (active) and 742 nM (active); in assay [2], 459 nM (active) and 662 nM (active).

Take `CC(C)(C)OC(=O)Nc1ccc(-c2cc(C(=O)NCCCCCCC(=O)NO)no2)cc1`: the Potency was 1.48 µM (active) in assay [1] and 1.32 µM (active) in assay [2].

Regarding `CN(C)CC(C)(C)CNc1nn2c(-c3ccccc3)nnc2cc1C1CCC1`, the Potency entry in assay [1] and in assay [2] was “inactive” in each case.

As to `Cc1ccc2nc(NC(=O)CSc3nc4c(c(=O)n3-c3ccccc3)SCC4)sc2c1`, the Potency entry in assay [1] and in assay [2] was “inactive” in each case.

On to `Clc1ccc2ncc(-c3cccc(NC4CNC4)n3)n2c1`, for which the Potency entry in assay [1] and in assay [2] was “inactive” each time.

Consider `Cc1nc2cnc3ccc(C#Cc4cccnc4)cc3c2n1-c1ccc(C(C)(C)C#N)cc1`, for which the Potency was 7.31 µM (active) and 148 nM (active) in assay [1]; 8.2 µM (active) and 148 nM (active) in assay [2].

Turning to `CC(=O)Nc1sc2c(c1-c1nc3ccccc3s1)CNC2`, the Potency in assay [1] and in assay [2] was 2.9 µM (active) throughout.

`CC(=O)c1c(C)c2cnc(Nc3ccc(N4CCNCC4)cn3)nc2n(C2CCCC2)c1=O`: the Potency in assay [1] was 1.48 µM (active); in assay [2], 1.32 µM (active).

Regarding `CCN1CCN(Cc2ccc(-c3cc4c(N[C@H](C)c5ccccc5)ncnc4[nH]3)cc2)CC1`, the Potency was 9.34 µM (active) in assay [1] and 7.42 µM (active) in assay [2].
